Source: PubChem BioAssay (NCI)
Compounds without any hit were thinned out: in the full panel of roughly 83,000, 20% have a hit.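 For each line, cells grew in 96-well plates with the test compound present at a single concentration for 48 hours.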 Unmarked numbers belong to inactive results. Activity calls are given as the source filed them. Rule for the calls: active = growth percent below 10; inactive = the rest.

Key:
Assay in all cases: NCI-60 one-dose screen, 48 h (100 = growth as untreated, 0 = no growth, -100 = all killed)
Settings in all cases: 10 µM
NCI-H23 lung = system: NCI-H23 lung
NCI-H226 lung = system: NCI-H226 lung
NCI-H322M lung = system: NCI-H322M lung
HOP-62 NSCLC = system: HOP-62 NSCLC
NCI-H460 lung = system: NCI-H460 lung
NCI-H522 lung = system: NCI-H522 lung
A549/ATCC NSCLC = system: A549/ATCC NSCLC
786-0 renal = system: 786-0 renal
COLO 205 colon = system: COLO 205 colon
DU-145 prostate = system: DU-145 prostate
K-562 leukemia = system: K-562 leukemia
MALME-3M melanoma = system: MALME-3M melanoma
MDA-MB-231 breast = system: MDA-MB-231 breast
RXF 393 renal = system: RXF 393 renal
SF-268 CNS = system: SF-268 CNS
SF-295 CNS = system: SF-295 CNS
SF-539 CNS = system: SF-539 CNS
UACC-257 melanoma = system: UACC-257 melanoma
M14 melanoma = system: M14 melanoma
HCT-15 colon = system: HCT-15 colon

SMILES	growth (NCI-H23 lung)	growth (NCI-H226 lung)	growth (NCI-H322M lung)	growth (HOP-62 NSCLC)	growth (NCI-H460 lung)	growth (NCI-H522 lung)	growth (A549/ATCC NSCLC)	growth (786-0 renal)	growth (COLO 205 colon)	growth (DU-145 prostate)	growth (K-562 leukemia)	growth (MALME-3M melanoma)	growth (MDA-MB-231 breast)	growth (RXF 393 renal)	growth (SF-268 CNS)	growth (SF-295 CNS)	growth (SF-539 CNS)	growth (UACC-257 melanoma)	growth (M14 melanoma)	growth (HCT-15 colon)
O=C(Nc1ccccc1)Nc1cccc(-n2cc(-c3ccncc3)c(-c3ccc(O)c(Cl)c3)n2)c1	74.2%	93.8%	43.3%	77.7%	25.2%	51.4%	35.5%	38.5%	111%	71.1%	24.4%	20.2%	15.6%	47%	71.7%	-21.7% (active)	0.346% (active)	10.3%	31.8%	24.7%
Cc1ccc(C(=O)N2C/C(=C/c3ccc(F)cc3)C(=O)/C(=C/c3ccc(F)cc3)C2)cc1	97.6%	86.9%	90.6%	96.4%	101%	67.7%	94.5%	91.6%	111%	101%	44.2%	98.5%	83.4%	90.4%	85.2%	92.5%	93.2%	94.4%	84.8%	95.1%
CCOCCOCCOCCOCCOCCOCCOCCOCCOCCO (tested in a mixture with another compound)	7.79% (active)	28.2%	51.4%	24.4%	12.9%	-66.5% (active)	14%	39.3%	-89.7% (active)	28.1%	4.03% (active)	0.836% (active)	10.5%	37.3%	21.8%	-29.2% (active)	-10.1% (active)	-7.19% (active)	10.8%	22.1%
COc1ccc(-c2nc(-c3nc4cc(Cl)c(F)cc4[nH]3)c3ccccn23)cc1	85.8%	85.1%	69.6%	89.5%	81.1%	39.5%	49.4%	79.9%	79.1%	80.3%	40.3%	97.4%	57.5%	87.8%	75.3%	45.1%	92.8%	61.9%	66.2%	59.5%
O=C(Nc1ccc(Cl)cc1)N1NC(c2ccc(Cl)cc2)C=C1c1ccccc1 (stereo not given)	104%	109%	90.8%	93.4%	105%	98.4%	89.9%	92.1%	99.3%	102%	103%	100%	106%	102%	103%	105%	112%	99.7%	102%	103%
CN(C)c1ccc(Cc2ccc(N(C)C)cc2Cl)c(Cl)c1	97%	89.4%	99.3%	105%	98.4%	80.1%	96.5%	112%	108%	103%	90.2%	91.9%	109%	93.2%	103%	116%	108%	110%	107%	101%
CC(=O)n1c(-c2ccc(Cl)c(Cl)c2)cn(-c2ccc(Cl)cc2)c1=O	27.5%	76.2%	69%	-29.1% (active)	3.52% (active)	36.7%	-10.1% (active)	2.32% (active)	-19.2% (active)	0.358% (active)	-35% (active)	26.6%	33.3%	-31.2% (active)	-32.7% (active)	1.9% (active)	-33.2% (active)	57.5%	34%	59%
COc1ccc(S(=O)(=O)NCCCNc2nccc(-c3c(-c4ccc(F)cc4)nc4sccn34)n2)cc1	74.8%	68.9%	52.7%	79.7%	36.3%	59.3%	32%	72.4%	26.9%	58.8%	17.6%	57.7%	75.4%	68.1%	50.6%	45.7%	93.7%	67.7%	57.3%	57.2%
COc1cc2nc(Nc3cccc(NC(C)=O)c3)nc(N)c2cc1OC	135%	90.9%	120%	94.4%	110%	93.2%	105%	94.7%	109%	90.2%	103%	101%	86.9%	94.1%	92.3%	131%	101%	98.3%	107%	93.8%
N#CCCN(NC(=O)OCc1ccccc1)C(=O)OCc1ccccc1	107%	115%	109%	120%	103%	120%	106%	97.9%	119%	109%	106%	105%	113%	111%	106%	99.1%	106%	107%	103%	107%
O=S(=O)(NCCCNc1nccc(-c2c(-c3ccc(F)cc3)nc3sccn23)n1)c1ccc(F)cc1	56.2%	40%	43.2%	74%	26.9%	36.4%	25.9%	59%	21%	44.6%	13.5%	48.5%	73.3%	57.9%	45.4%	25.4%	78.1%	57.2%	44.4%	38.4%
CN(C)CCN1C(=O)c2cccc3cc(N)cc(c23)C1=O	31.5%	-30.3% (active)	29.4%	34%	0.597% (active)	-28.3% (active)	12%	25.7%	26.2%	4.45% (active)	3.5% (active)	17.4%	57%	18.3%	37.8%	21.1%	33.4%	5.64% (active)	42%	11.8%
c1ccc([I+]c2ccccc2)cc1	55.6%	65.5%	72.8%	53.3%	86.5%	64.7%	48.7%	61%	55%	90%	42.2%	50.5%	87.6%	60.4%	55.7%	81%	68.9%	78.6%	72.5%	89.4%
COc1ccc(Oc2nc(NC3CCCC3)nc(Sc3ccc(OC)cc3)n2)cc1	79.6%	67.4%	90.5%	75.7%	47.7%	66.9%	72.8%	79.9%	82.2%	91.7%	53.3%	69.6%	50.1%	74.1%	55.6%	67.4%	83.4%	87.3%	87.6%	43.9%
COc1cc(-c2nn3c(/C=C4/C(=O)Nc5ccccc54)c(-c4ccc(C)cc4)nc3s2)cc(OC)c1OC	51.2%	96.4%	73.5%	79.5%	29%	58%	29.8%	70.9%	68.5%	14%	55.7%	-23.8% (active)	50.6%	63.7%	15.9%	74.1%	81.8%	34.4%	42.9%	58.9%
Nc1ncnc2[nH]c(=O)[nH]c12	103%	87.7%	103%	97.9%	95.5%	105%	118%	102%	132%	99.5%	46.5%	104%	91.4%	22.1%	89%	85.1%	87%	103%	94.6%	96.3%
